The chains are these.
B1: 24016654_24036560_782_3pUTR_ENSMUSG00000024277_ENSMUST00000025127|mouse|control|control (ssRNA)
RNA: GGGAGUUCUACAGUCCGACGAUCCGUUUCUAAAUCUUUGUCAGAUCUGGAUGCAGAGCCACUGGAUGAAGCCCUUUUGGCAGACGAGGGGCGAGAAGGUGUGGAUCCUGGCUUAGAUGCAGGACUUGACUUAGCCGCGCCUGCCAACAGAGGAUUGAGCAUCA
B2: chr11:77340908:77340909:-_ENSG00000074201_ENST00000525064|hu_mus|FALSE|FALSE (ssRNA)
RNA: GGGAGUUCUACAGUCCGACGAUCGUUUGGAUCCCUGGACACCGCAUGUAAACUAAUGGUGGGGUAUUCCAGUGAGAAUCCUAAUCCCGAACCAUCUAACCAGGACAGGCGGCUCUCCGCGAUGUAAAGCGUGCCGGUGCCGAGCAACAGAGGAUUGAGCAUCA
B3: chr11:115359427:115359428:-_ENSMUSG00000020737_ENSMUST00000021083|mus_hu|motif|central (ssRNA)
RNA: GGGAGUUCUACAGUCCGACGAUCUGCAGUUCACAAGCAUGGAGGAAACAGACAGAACGACAGCGUUCAGGACAGUCAGAGCGGACCCAAGACGAGGCUGGACUUGCCGCCAGGGGGAUUUCUUCUGGAUGGCACUGGGGCCGGCAACAGAGGAUUGAGCAUCA
B4: chr11:63961690:63961691:+_ENSG00000168439_ENST00000305218|hu_mus|FALSE|FALSE (ssRNA)
RNA: GGGAGUUCUACAGUCCGACGAUCUUCAUGUUUUAAACCUUCUUCAUAGGUUCGUUUGGCUUCCUCAAACCGGUUUAGGAAUUCAAGGGCUGCUGCUUUUCUUGAAUAACCCUUGCCCCAGUCAGGCUUCAGGUCAACAGUCUUCAACAGAGGAUUGAGCAUCA
B5: chr13:42873775:42873776:+_ENSG00000023516_ENST00000025301|hu_hu|FALSE|FALSE (ssRNA)
RNA: GGGAGUUCUACAGUCCGACGAUCAGAAGACGAAAAAAAUGUUUUCUGUAAAUCACUAUCUUUAUCUGAAGCAUUAGAUGACCUAUAGAAACUCCUUUGGGUCCAAGGCUCUGAAAUUGAUGUUGUGACUGAAGUUUUCACAGACAACAGAGGAUUGAGCAUCA
B6: chr9:100389865:100389866:-_ENSG00000136925_ENST00000341170|hu_mus|FALSE|FALSE (ssRNA)
RNA: GGGAGUUCUACAGUCCGACGAUCUAUCAGUGGGACAGGUUCCUUGCAGACAAGUAUCUUCCGCAAACCCUAGGCCUUUCCUGGGUCUCCCUUCACCAACUUGGCGCUGCUCCCCGCCCUCGAGCCCACGCCCCCCGGCGCGCGCAACAGAGGAUUGAGCAUCA
B7: chr9:74904954:74904955:+_ENSMUSG00000007656_ENSMUST00000169492|mus_mus|FALSE|FALSE (ssRNA)
RNA: GGGAGUUCUACAGUCCGACGAUCUCAAAAGGAAGAUACAGAAGAAAUCAAUACAACAGAGGUCCUGUUAAAUAAGAGUAACAUACAAAGCUGUAAUCAUGAGAAAGUAAAGAAAGCCAGAGCAUUAAAGCUGUAAAACUUGCUCAACAGAGGAUUGAGCAUCA
B8: chr14:73742652:73742653:-_ENSG00000133961_ENST00000557597|hu_hu|FALSE|FALSE (ssRNA)
RNA: GGGAGUUCUACAGUCCGACGAUCCCCCUUUACCUUUGGCAAGAUUACUUACAACUCAUACAACUUCUUAAUAUCUGAGAACUAUUUAAAAUAUUCUAAAUGCAUAAAAAUAAAGAUUUUGGCUUUUGAUAUAUAUAAUAUUUACAACAGAGGAUUGAGCAUCA
B9: chr11:18422405:18422406:+_ENSG00000134333_ENST00000379412|hu_hu|motif|central (ssRNA)
RNA: GGGAGUUCUACAGUCCGACGAUCCAGCUUGGAGUUUGCAGUUACAUUAUAGUCUUUGCCAGAGACAAUCUUUGGUGUUCGGAGGAAAAGGCUGCCAUGUUGGAGAUCCAUCAUCUCUCCCUUCAAUUUGUCUUCGAUGACAUCCAACAGAGGAUUGAGCAUCA
B10: chr14:89338683:89338684:+_ENSG00000165533_ENST00000346301|hu_hu|hu_hu_hu_mus_False|58_108 (ssRNA)
RNA: GGGAGUUCUACAGUCCGACGAUCGUGGUUGUUGUUGACCAGGGCCAGCCUGAAGCAUUGGUGGGCCAAGUUUGUAUCUCCUAUUCCCACAGCUAUGUGCCCCAGGUUGUACCAGACAUCAGCUGCCUCUUCUUCAUUUUCAGCCAACAGAGGAUUGAGCAUCA
B11: chr2:198351390:198351391:-_ENSG00000144381_ENST00000345042|hu_hu|hu_hu_hu_mus_False|78_78 (ssRNA)
RNA: GGGAGUUCUACAGUCCGACGAUCUCAUUCCCACCCUCCACAGAAAGGCUGCUUCUGUUCUCAUCUGUGGUGACACAGCGCUACAGUCCUGAUGCUCACAGAACAGUAGAGAUGCCUCAGUGAUUUAAGUUGAAAGCAGGACACCAACAGAGGAUUGAGCAUCA
B12: chr4:34758383:34758384:-_ENSMUSG00000039967_ENSMUST00000047950|mus_mus|FALSE|FALSE (ssRNA)
RNA: GGGAGUUCUACAGUCCGACGAUCUUCAUCAUCUGAACCAUCGUUGUCAUUAAACACUAUGAAAUCUGUUGAAUAAAGACUAUUCUUUUUUAUGGGUCGCUGUUCCUGUUUAGCCACAGUAUUAAUAUUAGUCUUUUGAUUUUCCAACAGAGGAUUGAGCAUCA
B13: chr17:13115065:13115066:+_ENSMUSG00000068039_ENSMUST00000151287|mus_mus|FALSE|FALSE (ssRNA)
RNA: GGGAGUUCUACAGUCCGACGAUCGAUACUUGCUCCAGAAGCUUUUGCAACAUGCUUCAGGUCUCGUUUUAAAACUCUCCUAACAGCCAUGGCACCAGCUUCCACAAAAUACUUGAGAUACAUAUCAUCAAUGCCACCAGUGGUCAACAGAGGAUUGAGCAUCA
B14: chr15:31385891:31385892:-_ENSMUSG00000039100_ENSMUST00000090227|mus_mus|motif|central (ssRNA)
RNA: GGGAGUUCUACAGUCCGACGAUCAUUCACUCCUAAACAGACACCCCUAGGCCUUAGUCACUCAUUUCCAUCUAAGGUUCGGUAGGAUUGUCAUGAUUACAAAAUGAGGCACUCAGACAGAUAGACAGGAAUGGAGACAUACAUCAACAGAGGAUUGAGCAUCA

The full ranking holds about 24,000 sequences; the median of “enrichment r” is about 0.99, and the highest 2% start at about 3.7. Not all results are given here.

The assay addresses T1, UNK ZnF1-3 (human, UniProt Q9C0B0 31-174).
T1 sequence: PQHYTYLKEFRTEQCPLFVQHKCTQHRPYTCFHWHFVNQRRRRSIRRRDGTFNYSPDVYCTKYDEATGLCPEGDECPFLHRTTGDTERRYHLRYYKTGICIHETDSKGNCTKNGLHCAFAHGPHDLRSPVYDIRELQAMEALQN
The experiment in a line: nsRBNS (natural sequence RNA bind-n-seq); RBNS binding buffer (assumed for nsRBNS): 25 mM Tris pH 7.5, 150 mM KCl, 3 mM MgCl2, 0.01% Triton X-100, 500 ug/ml BSA, 20 U/ml SUPERase-In, 4 C; UNK is unkempt and MSI1 is Musashi-1; names of the RNAs are library labels; protein concentration not given here; high values mean tight binding.
B1: the binding signal was determined as 0.536 enrichment R.

For the molecule B2, the binding signal worked out at 0.705 enrichment R.

In turn, B3 showed a binding signal of 1.45 enrichment R.

The molecule B4 displayed a binding signal of 0.607 enrichment R.

The molecule B5 had a binding signal of 0.809 enrichment R.

Molecule B6 came in with a binding signal of 1.19 enrichment R.

The molecule B7 came in with a binding signal of 2.34 enrichment R.

Take B8: the binding signal was 1.07 enrichment R.

In turn, B9 registered a binding signal of 0.638 enrichment R.

B10 gave a binding signal of 0.492 enrichment R.

With B11, the binding signal amounted to 1.4 enrichment R.

Take B12: the binding signal turned out to be 0.418 enrichment R.

The molecule B13 came in with a binding signal of 0.985 enrichment R.

Turning to B14, the binding signal was found to be 1.25 enrichment R.
